# Compound activity: PubChem, Broad Institute
# Hits are enriched below; roughly 2.1% of the tested compounds scored in any of these assays.
# NFkB binder – binders of human NF-kappa-B p105 | Small molecule microarray, anti-His fluorescence binding | 1.3% of 17,000 active | calls only;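 active = spot fluorescence over background significantly raised, with a chance value under 7% in all four replicate spots of the compound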;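 also: probe protein is his-tagged human p50 processed subunit at 1 µg/ml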
# Myc binder – binds human c-Myc on microarray; 1.5% of 17,000 active; P01106; calls only; AID 624141; small molecule microarray, His-c-Myc binding, anti-His fluorescence;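 active = spot fluorescence over background with P-value below 7% in all four replicate spots, showing protein binding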
# STAT3 binder – binders of human STAT3. Small molecule microarray, His-STAT3 binding, anti-His fluorescence. calls only. 0.2% of 17,000 active;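 active = compounds whose four printed spots each show fluorescence over background unusually high for their array block, chance value under 7%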
# Target sequence (P40763 whole entry, looked up): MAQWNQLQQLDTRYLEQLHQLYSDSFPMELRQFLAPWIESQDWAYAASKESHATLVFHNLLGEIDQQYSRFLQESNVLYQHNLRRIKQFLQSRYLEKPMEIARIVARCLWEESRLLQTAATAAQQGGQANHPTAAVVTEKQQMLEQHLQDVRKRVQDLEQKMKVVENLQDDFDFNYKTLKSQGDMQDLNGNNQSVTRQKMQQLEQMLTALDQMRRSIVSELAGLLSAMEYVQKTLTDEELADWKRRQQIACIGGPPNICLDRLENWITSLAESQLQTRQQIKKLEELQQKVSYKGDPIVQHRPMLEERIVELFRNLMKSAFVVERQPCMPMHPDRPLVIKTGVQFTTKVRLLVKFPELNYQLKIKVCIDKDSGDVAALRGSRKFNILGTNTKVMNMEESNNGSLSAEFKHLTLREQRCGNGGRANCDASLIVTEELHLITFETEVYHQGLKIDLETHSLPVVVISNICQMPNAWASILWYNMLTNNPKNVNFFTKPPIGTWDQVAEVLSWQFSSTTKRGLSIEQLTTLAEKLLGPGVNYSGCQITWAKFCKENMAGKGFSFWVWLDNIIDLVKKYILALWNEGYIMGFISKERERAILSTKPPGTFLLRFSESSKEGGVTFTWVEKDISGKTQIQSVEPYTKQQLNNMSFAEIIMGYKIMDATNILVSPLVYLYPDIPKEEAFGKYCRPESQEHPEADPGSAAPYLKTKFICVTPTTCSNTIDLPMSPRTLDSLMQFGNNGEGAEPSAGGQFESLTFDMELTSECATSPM
# p53 mut binder – binds human mutant p53 on microarray; small molecule microarray binding, anti-GST fluorescence; calls only; 0.4% of 17,000 active;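 active = compounds whose four printed spots each glow above background more than chance allows, each with a p-value under 7%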
# Calls only; . = inactive; + = active, no number.
SMILES,NFkB binder,Myc binder,STAT3 binder,p53 mut binder
CC1(C)CC[C@]2(C(=O)O)CC[C@]3(C)C(=CCC4[C@@]5(C)CC[C@H](O[C@@H]6O[C@H](CO)[C@@H](O)[C@H](O)[C@H]6O)[C@@](C)(CO)C5CC[C@]43C)[C@@H]2C1 (stereo partly specified),.,.,.,.
C[C@@H]1CN([C@@H](C)CO)C(=O)c2cc(NC(=O)Nc3ccc(F)cc3)ccc2O[C@@H](C)CCCCO[C@H]1CN(C)C(=O)Nc1cccc2ccccc12,.,.,.,.
C[C@@H]1CN([C@H](C)CO)C(=O)c2cc(NC(=O)c3ccncc3)ccc2O[C@@H](C)CCCCO[C@@H]1CN(C)C(=O)Nc1cccc2ccccc12,.,.,+,.
C[C@@H]1CN([C@@H](C)CO)C(=O)c2cc(NC(=O)c3ccccc3)ccc2O[C@@H](C)CCCCO[C@H]1CN(C)CC1CCCCC1,.,+,.,.
CCC[C@H]1CC2=C(C[C@@H](CC)CC3=C1C(=O)OC3=O)C(=O)OC2=O,.,.,.,.
CC1=C(CO)C(=O)OC([C@@H](C)[C@H]2CCC3C4CC=C5C[C@@H](O[C@@H]6O[C@H](CO)[C@@H](O)[C@H](O)[C@H]6O)C[C@H](O)[C@]5(C)C4CC[C@@]32C)C1 (stereo partly specified),.,.,.,.
CCCC(NS(=O)(=O)c1ccc(C)cc1)C(=O)O (stereo unspecified),.,+,.,.
CC(C)NC(=O)Nc1ccc2c(c1)C(=O)N([C@H](C)CO)C[C@H](C)[C@@H](CN(C)Cc1ccccc1)OCCCC[C@H](C)O2,+,.,.,.
Cc1noc(C)c1S(=O)(=O)N(C)C[C@H]1OCCCC[C@H](C)Oc2ccc(N(C)C)cc2C(=O)N([C@@H](C)CO)C[C@@H]1C,.,.,.,+
CC(=O)c1ccc(OC(=O)CCCN2C(=O)c3ccccc3C2=O)cc1,.,.,.,.
COC(=O)C1=COC(O[C@@H]2O[C@H](CO)[C@@H](O)[C@H](O)[C@H]2O)[C@@H]2[C@@](C)(O)[C@@H](OC(=O)/C=C\c3ccccc3)C[C@]12O (stereo partly specified),.,.,.,.
C[C@@H]1CCCCO[C@@H](CN(C)C(=O)Nc2cccc3ccccc23)[C@H](C)CN([C@H](C)CO)C(=O)c2cc(N(C)C)ccc2O1,+,+,.,.
CCOc1cccc2c(C)nc(Nc3nc4c(c(=O)[nH]3)CCCC4)nc12,.,.,.,.
C=C(C(=O)O[C@H]1C/C=C(/C)C[C@H](O)[C@H]2[C@H](C)C(=O)O[C@@H]2/C=C\1C)[C@@H]1CCC(=C)[C@@H]2C[C@H](O[C@@H]3O[C@H](CO[C@H]4OC[C@](O)(CO)[C@H]4O)[C@@H](O)[C@H](O)[C@H]3O)C(=C)[C@@H]2C1,.,.,.,.
C[C@@H]1CN([C@H](C)CO)C(=O)c2cc(NC(=O)c3ccncc3)ccc2O[C@@H](C)CCCCO[C@H]1CN(C)C(=O)Nc1cccc2ccccc12,+,+,.,.
O=c1cc(-c2ccc(O)cc2)oc2cc(O[C@@H]3O[C@H](CO)[C@@H](O)[C@H](O)[C@H]3O[C@H]3OC[C@](O)(CO)[C@H]3O)ccc12,.,.,.,.
N#CCCSCc1ccc2oc(C(=O)O)cc2c1,.,+,.,.
C/C=C1\C(O[C@@H]2O[C@H](CO)[C@@H](O)[C@H](O)[C@H]2O)OC=C(C(=O)OC)C1CC(=O)OC[C@@H]1[C@H](C)[C@@H](OC(=O)CC2C(C(=O)OC)=COC(O[C@@H]3O[C@H](CO)[C@@H](O)[C@H](O)[C@H]3O)/C2=C\C)C[C@H]1C(CO)CO (stereo partly specified),.,.,.,.
COc1cccc(OC)c1C(=O)Nc1cccc(-c2nc3ncccc3o2)c1,.,.,.,.
CC(C)C(NC=O)C(=O)OCC(O)C(O)C(O)C(O)COC(=O)C(NC=O)C(C)C (stereo unspecified),.,.,.,.
C[C@@H]1CCCCO[C@@H](CN(C)C(=O)Nc2cccc3ccccc23)[C@H](C)CN([C@@H](C)CO)C(=O)c2cc(NC(=O)c3ccncc3)ccc2O1,+,+,.,.
C[C@@H]1O[C@@H](O[C@H]2[C@H](O[C@H]3[C@H](O[C@H]4CC[C@@]5(C)C(CC[C@]6(C)C5CC=C5[C@@H]7CC(C)(C)C[C@@H](O)[C@]7(C)CC[C@]56C)[C@@]4(C)CO)O[C@H](C(=O)O)[C@@H](O)[C@@H]3O)OC[C@H](O)[C@@H]2O)[C@H](O)[C@H](O)[C@H]1O (stereo partly specified),.,+,.,+
Cc1nn(CC(=O)Nc2ccc3c(c2)nc(CN2CCCC2)n3C)c(=O)c2ccccc12,.,+,.,+
C/C=C(\C)C(=O)O[C@@H]1[C@@H](OC(C)=O)C2[C@@]3(C)CC[C@H](OC4CC(OC)C(OC5CC(OC)C(OC6CC(OC)C(OC7OC(C)C(OC8OC(CO)C(O)C(O)C8O)C(OC)C7O)C(C)O6)C(C)O5)C(C)O4)CC3=CC[C@@]2(O)[C@@]2(O)CC[C@H](C(C)=O)[C@@]12C (stereo partly specified),+,+,.,.
COCc1c(Br)c(C)nc(OCC(=O)O)c1C#N,+,+,.,.
C[C@@H]1CCCCO[C@H](CN(C)C(=O)Nc2ccc(C(F)(F)F)cc2)[C@@H](C)CN([C@H](C)CO)C(=O)c2cc(NS(C)(=O)=O)ccc2O1,.,.,.,.
O=C(O)Cc1ccc(NC(=O)CN2C(=O)c3ccccc3C2=O)cc1,.,.,.,.
CC(C)NC(=O)Nc1ccc2c(c1)C(=O)N([C@@H](C)CO)C[C@H](C)[C@@H](CN(C)Cc1ccccc1)OCCCC[C@@H](C)O2,.,+,.,.
